Reference: PubChem BioAssay AID463173 (ICCB-Longwood Screening Facility, Harvard Medical School, 2010)
About 4,300 (8.3%) of roughly 52,000 compounds were called active. The sample holds actives, similar compounds and a random draw of the others, so the mix is not that of the screen. Values without a mark were called inactive. No stated cut-off is given here; in the data, active means survival mostly below about 52% (no sharp cut-off); inactive means mostly above about 56%.

Test system: DeltatarO mutant
Test: S. aureus survival, RN4220 and DeltatarO strains – OD600, teichoic acid synthesis inhibitors, primary screen (AID 463173)
Details: S. aureus RN4220 wild type/DeltatarO growth, OD600, 18 h, stronger effect = lower value, screened at 18.75 µg/mL (by protocol)

Point of comparison: `CCOc1ccc(C(=O)Cn2c(=O)n3nc(CCn4nc(C)cc4C)nc3c3cc(OC)c(OC)cc32)cc1`, survival 98%. Against it:
- Cc1ccc(Cc2nc3ccccc3nc2SCC(=O)NCc2ccccc2Cl)cc1 — higher, 120%
- O=C(Cn1c(=O)n(-c2ccccc2Cl)c(=O)c2sc3ccccc3c21)N1CCCC1 — lower, 80%
- O=c1c2oc3ccccc3c2n(Cc2ccccc2Cl)c(=O)n1Cc1ccc2c(c1)OCO2 — lower, 65%
- CSc1ccc(CNC(=O)c2cc3cc(S(=O)(=O)N4CCCCC4)ccc3n2C)cc1 — lower, 95%
- Cc1ccc(Cl)cc1NC(=O)CSc1nc2ccccc2c2nc(-c3ccccc3)nn12 — higher, 113%
- CCOC(=O)CC(NC(=O)CCc1c(C)nc2ncnn2c1C)c1ccc(OC(C)C)cc1 (stereo not drawn) — higher, 114%
- Cc1ccc(Cn2c(C(=O)Nc3ccc(Cl)cc3)cc3sccc32)cc1 — higher, 112%
- CC(=O)c1c(C)n(-c2ccc(Cl)cc2)c2ccc(OC(=O)COc3ccccc3)cc12 — lower, 63%
- CCn1c(CNc2nc(-c3ccccc3)cs2)nnc1SCC(=O)c1ccc(OC)cc1 — lower, 87%
- Cn1c(CNc2nc(-c3ccccc3)cs2)nnc1SCC(=O)OC1CCCCC1 — lower, 73%
- CSc1ccc(CCNC(=O)c2ccc3c(Cl)c4c(nc3c2)CCCC4)cc1 — lower, 64%
- CCCOC(=O)c1ccc2c(c1)C(=O)N(c1ccccc1)C2=O — lower, 78%
- O=C(NCc1ccc2c(c1)OCO2)c1ccc2c(c1)N(Cc1ccccc1)C(=O)c1ccccc1S2=O (stereo not drawn) — lower, 83%
- CC(CNC(=O)c1ccc(Cn2c(SCc3ccccc3)nc3cccnc32)cc1)c1ccccc1 (stereo not drawn) — lower, 69%
- O=C(O)CN1CCCCC1 — lower, 89%
- COc1ccc(C(=O)n2nc(-c3ccc(Cl)cc3)nc2NCc2ccco2)cc1 — higher, 115%
- O=C(c1ccco1)n1nc(-c2ccccc2)nc1NCc1ccc(Cl)cc1 — lower, 91%
- O=C(c1ccco1)n1nc(-c2ccc(Cl)cc2)nc1NCc1ccc(F)cc1 — lower, 80%
- O=C(c1ccco1)n1nc(-c2ccc(Cl)cc2)nc1NCc1ccccc1 — lower, 74%
- O=C(c1ccc(F)cc1)n1nc(-c2ccc(Cl)cc2)nc1NCc1ccco1 — lower, 70%
- O=C(c1ccco1)n1nc(-c2ccccc2)nc1NCc1ccccc1Cl — lower, 96%
- Cc1ccc2onc(CNC(=O)NCc3ccc(Cl)cc3)c2c1 — lower, 77%
- FC(F)(F)COc1nc(OCC(F)(F)F)nc(N(c2ccccc2)c2ccccc2)n1 — lower, 71%
- O=C(CCCCn1c(=O)c2ccccc2n(Cc2ccccc2Cl)c1=O)NCc1ccc2c(c1)OCO2 — lower, 78%
- COc1ccc(S(=O)(=O)c2c(Nc3c(C)cccc3C)sc(C(=O)c3ccc(F)cc3)c2N)cc1 — the same, 98%
- Cc1ccc(C)c(S(=O)(=O)c2nnn3c2nc(N2CCCCC2)c2sccc23)c1 — lower, 60%
- COc1cccc(C(=O)N2CCCCC2CCN2CCCCC2)c1 (stereo not drawn) — lower, 83%
- O=c1[nH]c2ccccc2nc1/C=C(\O)c1ccccc1 — lower, 83%
- NC(=O)NC(=O)c1nc2nonc2[nH]c1=O — lower, 91%
- Cc1cccc(OC2CCS(=O)(=O)C2)c1 (stereo not drawn) — lower, 87%
- COc1ccc(C2=C(C)C(=NCCCN3CCN(c4cc(Cl)ccc4C)CC3)NS2(=O)=O)cc1 — lower, 59%
- N#CC(C#N)=Cc1cn(CCCOc2ccccc2Cl)c2ccccc12 — lower, 76%
- Cc1ccc(C(=O)CSc2nnc(-c3ccccc3)n2-c2ccccc2)cc1 — higher, 99%
- O=C(CSc1nnc(-c2ccc(Br)cc2)n1-c1ccccc1)c1ccccc1 — lower, 69%
- CCn1c(SCC(=O)c2ccccc2)nnc1-c1ccco1 — lower, 86%
- Cc1ccc(-c2nnc(SCC(=O)c3ccc(Cl)cc3)n2-c2ccccc2)cc1 — lower, 85%
- CCOc1ccc(-c2nnc(SCC(=O)c3ccc(F)cc3)n2-c2ccccc2)cc1 — higher, 168%
- CCn1c(SCC(=O)c2ccc([N+](=O)[O-])cc2)nnc1-c1ccc(Cl)cc1 — lower, 70%
- COc1ccccc1-c1nnc(SCC(=O)OC(C)C)n1-c1ccccc1 — lower, 92%
- Cn1c(SCC(=O)c2ccc(F)cc2)nnc1-c1ccccc1Br — lower, 57%
- CCCCNC(=O)CSc1nc(-c2ccc(OC)cc2)cc(C(F)(F)F)n1 — lower, 66%
- Cc1oc2c(c(C)cc3oc(=O)c(CC(=O)NCc4ccc(F)cc4)c(C)c32)c1C — lower, 89%
- CCc1c(C)nc2cc(-c3cc(OC)cc(OC)c3)nn2c1NCCO — lower, 95%
- CC(=O)N1c2ccccc2C(=O)C1N1CCN(c2cccc(C(F)(F)F)c2)CC1 (stereo not drawn) — lower, 91%
- O=C(c1ccccc1)N1c2nc(-c3ccco3)nn2C2(CCCCC2)[C@@H]2CCCC[C@@H]21 — lower, 62%
- O=C(c1ccc(F)cc1)N1c2nc(-c3ccco3)nn2C2(CCCCC2)[C@@H]2CCCC[C@@H]21 — lower, 53%
- CSc1ccc(CCNC(=O)c2ccc(-c3nc(COc4ccc(C)cc4)c(C)o3)cc2)cc1 — lower, 82%
- COc1cccc(NC(=O)CSc2nc(=O)n(Cc3ccco3)c3c2CCC3)c1 — lower, 90%
- Cc1c(Cl)cccc1NC(=O)CCN1C(=O)c2ccccc2Sc2ncccc21 — lower, 78%
- COc1ccc(OC)c(Nc2c3c(nc4ccccc24)CCC3)c1 — lower, 94%
- Fc1ccc(Nc2c3c(nc4ccccc24)CCC3)cc1 — lower, 69%
- COc1ccc(Nc2c3c(nc4ccccc24)CCC3)cc1Cl — lower, 59%
- COc1ccc(C)cc1Nc1c2c(nc3ccccc13)CCC2 — lower, 85%
- CCOC(=O)c1ccc(CN(Cc2ccccc2C)S(=O)(=O)c2ccc(C(C)(C)C)cc2)cc1 — lower, 83%
- CCN1C(=O)c2ccccc2S(=O)(=O)c2ccc(C(=O)NCc3ccc(C)cc3)cc21 — lower, 61%
- Cc1ccc(C(=O)c2cn(CC(=O)NCc3ccccc3)c3nc(C)ccc3c2=O)cc1 — lower, 95%
- Cc1ccc(CNC(=O)c2c(-c3ccc(F)cc3F)noc2C)o1 — lower, 77%
- CCc1nn2c(=O)cc(COC(=O)c3ccccc3NC(=O)COc3ccc(C)c(C)c3)nc2s1 — lower, 87%
- CN(C)CCNC(=O)CCCn1c(=O)c2cccn2c2ccccc21 — lower, 64%
- O=C(CCCn1c(=O)c2cccn2c2cccnc21)NCc1ccccc1Br — higher, 130%
- CCCCN(CC)C(=O)CCn1c(=O)c2cccn2c2cccnc21 — lower, 70%
- Cc1ccccc1CNC(=O)CCCn1c(=O)c2cccn2c2ccccc21 — lower, 68%
- COc1ccc(Br)cc1CNC(=O)CCCn1c(=O)c2cccn2c2cccnc21 — higher, 106%
- COc1ccccc1CNC(=O)CCCn1c(=O)c2cccn2c2ccccc21 — lower, 76%
- O=C(CN1C(=O)CCSc2ccccc21)Nc1ccccc1F — lower, 85%
- CCc1ccc(NC(=O)C2CCN(c3nn4c(=O)cc(C)nc4s3)CC2)cc1 — higher, 101%
- COc1ccc(Cn2c(=O)c3cccnc3n(CC(=O)Nc3c(C)cc(C)cc3C)c2=O)cc1 — lower, 87%
- O=C(CN1C(=O)COc2ccc(S(=O)(=O)N3CCCCC3)cc21)NCc1ccc(Cl)cc1 — lower, 64%
- CCOC(=O)c1ccc(NC(=O)c2nn(C)c3c2COc2ccccc2-3)cc1 — higher, 106%
- O=C(CSC1=Nc2ccccc2N=C(c2ccc(F)cc2)C1)NCc1ccc(Cl)cc1 — lower, 72%
- CCc1nn(CC(=O)N2CCCCC2)c(=O)c2cc3sccc3n12 — lower, 65%
- CC(=O)Nc1ccc(NC(=O)Cn2c(=O)ccc3cc(S(=O)(=O)N4CCC(C)CC4)ccc32)cc1 — lower, 84%
- Cc1ccc(NC(=O)Cn2c(=O)ccc3cc(S(=O)(=O)N4CCC(C)CC4)ccc32)cc1Cl — lower, 74%
- CC1CCN(S(=O)(=O)c2ccc3c(ccc(=O)n3CC(=O)NCc3ccccc3)c2)CC1 — lower, 49%
- CC1CCN(S(=O)(=O)c2ccc3c(ccc(=O)n3CC(=O)NCc3ccc(Cl)cc3)c2)CC1 — lower, 75%

For `Cn1c(CNc2nc(-c3ccccc3)cs2)nnc1SCC(=O)c1ccccc1`, the survival was 51% (active).
With `O=C(c1ccc(F)cc1)n1nc(-c2ccccc2)nc1NCc1ccco1` the survival was 18% (active).
With `O=C(c1ccc(Cl)cc1)n1nc(-c2ccccc2)nc1NCc1ccco1` the survival was 29% (active).
`O=C(c1ccccc1)n1nc(-c2ccc(Cl)cc2)nc1NCc1ccco1` was tested, and the survival was 23% (active).
For `O=c1[nH]c2nonc2nc1/C=C(\O)c1ccccc1`, the survival was 15% (active).
In the case of `CCn1c(SCC(=O)c2ccccc2)nnc1-c1cccc(Cl)c1`, the survival is reported as 39% (active).
For `COc1ccccc1-c1nnc(SCC(=O)c2ccc(F)cc2)n1-c1ccccc1`, the survival was 6% (active).
In the case of `COc1ccccc1-c1nnc(SCC(=O)c2ccc(Cl)cc2)n1-c1ccccc1`, the survival is reported as 1% (active).
For `O=C(CSc1nnc(-c2ccccc2Br)n1-c1ccccc1)c1ccc(F)cc1`, the survival was 17% (active).
With `Cc1ccc(C(=O)N2c3nc(-c4ccco4)nn3C3(CCCCC3)[C@@H]3CCCC[C@@H]32)cc1` the survival was 59% (active).
With `Cc1ccc2nc3c(c(Nc4ccc(C)c(C)c4)c2c1)CCC3` the survival was 38% (active).
For `Cc1ccc(Nc2c3c(nc4ccccc24)CCC3)cc1F`, the survival was 2% (active).
In the case of `O=C(CCCn1c(=O)c2cccn2c2ccccc21)NCc1ccccc1Br`, the survival is reported as 43% (active).
For `CCCCN(CC)C(=O)CCCn1c(=O)c2cccn2c2ccccc21`, the survival was 49% (active).
`COc1ccc(Br)cc1CNC(=O)CCCn1c(=O)c2cccn2c2ccccc21` was tested, and the survival was 39% (active).
For `Cc1ccc(CNC(=O)Cn2c(=O)ccc3cc(S(=O)(=O)N4CCC(C)CC4)ccc32)cc1`, the survival was 37% (active).
`CC1CCN(S(=O)(=O)c2ccc3c(ccc(=O)n3CC(=O)Nc3ccc(C(C)C)cc3)c2)CC1` was tested, and the survival was 0% (active).
